Results taken from the supplement of paper PMC10981050.
Where “and” joins values, the source holds several entries; their conditions need not be identical. Equal values may be shown once.

Experiments:
Experiment in all cases: cell viability relative to vehicle control; higher = less cytotoxic
Details in all cases: 10 µM
K562 = system: K562
Method in brief: (§1)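 CRISPR-edited mutant clones and isogenic wild-type clones from four leukaemia lines were screened against Selleck bioactive, kinase and epigenetic probe libraries, with identity-inconsistent compounds excluded. Each compound was acoustically dispensed at a single 10 µM dose into 384-well plates holding 2000 cells in 50 µL medium per well. After 48 h the supernatant was removed and CellTiter-Glo luminescence was read. Viability was expressed as percent of the on-plate vehicle control and analysed in Genedata Screener.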

MARIMO = system: MARIMO
Method in brief: as §1

MOLM14 = system: MOLM14
Method in brief: as §1

OCI-AML2 = system: OCI-AML2
Method in brief: as §1

Structure (SMILES) | cell viability (K562; SRSF2 genotype: SRSF2 P95H/wt) | cell viability (K562; SRSF2 genotype: SRSF2 wt/wt) | cell viability (MARIMO; SRSF2 genotype: SRSF2 P95H/wt) | cell viability (MARIMO; SRSF2 genotype: SRSF2 wt/wt) | cell viability (MOLM14; SRSF2 genotype: SRSF2 P95H/wt) | cell viability (MOLM14; SRSF2 genotype: SRSF2 wt/wt) | cell viability (OCI-AML2; SRSF2 genotype: P95H/wt) | cell viability (OCI-AML2; SRSF2 genotype: wt/wt)
CC(=O)N1CCC(Nc2cc(C(=O)NC[C@H](O)CN3CCc4ccccc4C3)ncn2)CC1 | 91.8% and 96.6% | 90.9% | 88.8% | 103% | 87.6% | 94.5% | 78.3% | 85.2%
CS(=O)(=O)c1ccc([C@@H](O)[C@@H](CO)NC(=O)C(Cl)Cl)cc1 [Thiamphenicol (Thiophenicol)] | 86.1% and 88.3% | 87.7% | 103% | 101% | 98.5% | 96.8% | 97.3% | 91.2%
C1CCN2C[C@@H]3C[C@@H](CN4CCCC[C@@H]34)[C@H]2C1 [Sparteine] | 95% and 97.6% | 91.1% | 96.8% | 94.9% | 99% | 94.8% | 97.5% | 94.3%
COc1ccc(C(=O)CC(=O)c2ccc(C(C)(C)C)cc2)cc1 [Avobenzone (Parsol 1789)] | 87.3% and 92.5% | 91.8% | 77.2% | 92.6% | 87.6% | 98.9% | 61.2% | 76.8%
N#CC(=C(/N)Sc1ccccc1N)/C(C#N)=C(\N)Sc1ccccc1N | 70.5% and 77.5% | 72.7% | 38.2% | 37.1% | 54.9% | 57.2% | 48.9% | 48.1%
C[C@@H]1CC[C@@]2(OC1)O[C@H]1C[C@H]3[C@@H]4CC=C5C[C@@H](O[C@@H]6O[C@H](CO)[C@@H](O)[C@H](O)[C@H]6O[C@@H]6O[C@@H](C)[C@H](O)[C@@H](O)[C@H]6O)CC[C@]5(C)[C@H]4CC[C@]3(C)[C@@]1(O)[C@@H]2C [Polyphyllin VI] | 0.36% and 0.31% | 0.44% | 4.95% | 0.84% | 0.85% | 0.55% | 0.28% | 0.33%
CC1=C(CC(=O)O)c2cc(F)ccc2/C1=C\c1ccc([S+](C)[O-])cc1 (configuration not stated) [Sulindac (Clinoril)] | 109% and 99.8% | 96.8% | 88.6% | 112% | 92.5% | 100% | 94.2% | 102%
CCN(CC)CCNC(=O)c1c(C)[nH]c(/C=C2\C(=O)Nc3ccc(-c4csc(-c5ccccc5)n4)cc32)c1C [Amcasertib (BBI503)] | 0.84% and 1.26% | 0.76% | 66.4% | 43.4% | 4.21% | 8.87% | 4.03% | 26%
CC(C)c1cc2c(c(O)c1O)[C@@]13CCCC(C)(C)[C@@H]1C[C@@H]2OC3=O [Carnosol] | 43.3% and 33.8% | 61.7% | 4.39% | 0.77% | 6.11% | 5.25% | 5.94% | 1.96%
